Laboratory results from the supplement of paper PMC12669032.

Columns and labels:
Test in all cases: growth AUC relative to DMSO control (median of replicates) (fraction); higher = more growth (less inhibition), active = hit call of the paper
Conditions in all cases: 20 µM; 24 h;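 active = AUC reduced over 20% with Padj below 0.05 in at least 2 of 3 replicates; inactive = otherwise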
Akkermansia muciniphila = system: Akkermansia muciniphila
Method in brief: (§1)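 OD600 was recorded every hour for 24 h in anaerobic monocultures of gut bacteria kept at 37 °C in mGAM, seeded at OD600 0.05 and given 20 µM compound in 1% DMSO. The area under each growth curve was scaled to the plate median of solvent-only wells, or to row and column medians for the industrial chemical plate. Before this step, the minimum OD was set to 0. Reported values are medians of three biological replicates run on separate days.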

Bacteroides caccae = system: Bacteroides caccae
Method in brief: as §1

Bacteroides clarus = system: Bacteroides clarus
Method in brief: as §1

Bacteroides dorei = system: Bacteroides dorei
Method in brief: as §1

Bacteroides stercoris = system: Bacteroides stercoris
Method in brief: as §1

[1] = system: Bacteroides thetaiotaomicron
Method in brief: as §1

Bacteroides uniformis = system: Bacteroides uniformis
Method in brief: as §1

[2] = system: Bifidobacterium longum subsp. longum
Method in brief: as §1

Clostridium difficile = system: Clostridium difficile
Method in brief: as §1

Collinsella aerofaciens = system: Collinsella aerofaciens
Method in brief: as §1

Coprococcus comes = system: Coprococcus comes
Method in brief: as §1

Escherichia coli ED1a = system: Escherichia coli ED1a
Method in brief: as §1

Escherichia coli IAI1 = system: Escherichia coli IAI1
Method in brief: as §1

Eubacterium rectale = system: Eubacterium rectale
Method in brief: as §1

[3] = system: Fusobacterium nucleatum subsp. animalis
Method in brief: as §1

Lactobacillus gasseri = system: Lactobacillus gasseri
Method in brief: as §1

Lactobacillus paracasei = system: Lactobacillus paracasei
Method in brief: as §1

Odoribacter splanchnicus = system: Odoribacter splanchnicus
Method in brief: as §1

[4] = system: Parabacteroides distasonis
Method in brief: as §1

Parabacteroides merdae = system: Parabacteroides merdae
Method in brief: as §1

Measured: growth AUC

Cc1ccc(NC(=O)N(C)C)cc1Cl
inactive: Akkermansia muciniphila 0.946 | Bacteroides caccae 1.04 | Bacteroides clarus 0.989 | Bacteroides dorei 1.01 | Bacteroides stercoris 0.954 | [1] 1 | Bacteroides uniformis 0.976 | [2] 0.827 | Clostridium difficile 1.01 | Collinsella aerofaciens 0.989 | Coprococcus comes 0.996 | Escherichia coli ED1a 0.985 | Escherichia coli IAI1 0.982 | Eubacterium rectale 0.965 | [3] 0.916 | Lactobacillus gasseri 1.12 | Lactobacillus paracasei 0.954 | Odoribacter splanchnicus 1.02 | [4] 1.05 | Parabacteroides merdae 0.972

Nc1c(Cl)c(Cl)c(Cl)c(Cl)c1Cl
inactive: Akkermansia muciniphila 0.856 | Bacteroides caccae 0.897 | Bacteroides clarus 0.935 | Bacteroides dorei 0.956 | Bacteroides stercoris 0.945 | [1] 0.968 | Bacteroides uniformis 0.981 | [2] 0.949 | Clostridium difficile 0.988 | Collinsella aerofaciens 1 | Coprococcus comes 0.958 | Escherichia coli ED1a 0.986 | Escherichia coli IAI1 0.95 | Eubacterium rectale 1.01 | [3] 0.983 | Lactobacillus gasseri 0.972 | Lactobacillus paracasei 0.869 | Odoribacter splanchnicus 0.993 | [4] 1.04 | Parabacteroides merdae 0.971

Nc1c([N+](=O)[O-])ccc(Oc2ccccc2)c1Cl
inactive: Akkermansia muciniphila 0.741 | Bacteroides caccae 0.964 | Bacteroides clarus 0.861 | Bacteroides dorei 0.941 | Bacteroides stercoris 0.925 | [1] 0.941 | Bacteroides uniformis 0.978 | [2] 0.871 | Clostridium difficile 0.982 | Collinsella aerofaciens 0.897 | Coprococcus comes 0.903 | Escherichia coli ED1a 1.01 | Escherichia coli IAI1 1.01 | Eubacterium rectale 0.887 | [3] 0.947 | Lactobacillus gasseri 1.02 | Lactobacillus paracasei 0.832 | Odoribacter splanchnicus 0.935 | [4] 0.951 | Parabacteroides merdae 0.912

CC1(C)[C@H](C(=O)O[C@H](C#N)c2cccc(Oc3ccccc3)c2)[C@@H]1C=C(Br)Br
inactive: Akkermansia muciniphila 0.878 | Bacteroides caccae 0.983 | Bacteroides clarus 0.982 | Bacteroides dorei 1.04 | Bacteroides stercoris 1.04 | [1] 1.02 | Bacteroides uniformis 1.05 | [2] 0.843 | Clostridium difficile 1.02 | Collinsella aerofaciens 0.935 | Coprococcus comes 0.985 | Escherichia coli ED1a 0.991 | Escherichia coli IAI1 0.979 | Eubacterium rectale 1.11 | [3] 0.922 | Lactobacillus gasseri 0.926 | Lactobacillus paracasei 0.986 | Odoribacter splanchnicus 1.03 | [4] 0.972 | Parabacteroides merdae 0.921

CC(COc1ccc(Oc2ccccc2)cc1)Oc1ccccn1 (stereo not given)
inactive: Akkermansia muciniphila 0.989 | Bacteroides caccae 0.949 | Bacteroides clarus 0.98 | Bacteroides dorei 1.01 | Bacteroides stercoris 0.78 | [1] 0.993 | Bacteroides uniformis 0.994 | [2] 1.04 | Clostridium difficile 0.99 | Collinsella aerofaciens 0.994 | Coprococcus comes 0.962 | Escherichia coli ED1a 0.999 | Escherichia coli IAI1 0.968 | Eubacterium rectale 1.04 | [3] 0.97 | Lactobacillus gasseri 0.989 | Lactobacillus paracasei 0.939 | Odoribacter splanchnicus 1.03 | [4] 0.979 | Parabacteroides merdae 0.929

CC(C)(O)C(Cl)(Cl)Cl.CC(C)(O)C(Cl)(Cl)Cl.O
inactive: Akkermansia muciniphila 1.08 | Bacteroides caccae 1.01 | Bacteroides clarus 1 | Bacteroides dorei 0.973 | Bacteroides stercoris 1.12 | [1] 1.05 | Bacteroides uniformis 1.02 | [2] 0.917 | Clostridium difficile 1.03 | Collinsella aerofaciens 0.999 | Coprococcus comes 1.04 | Escherichia coli ED1a 1.01 | Escherichia coli IAI1 1.02 | Eubacterium rectale 0.942 | [3] 1.1 | Lactobacillus gasseri 1.06 | Lactobacillus paracasei 1.02 | Odoribacter splanchnicus 0.967 | [4] 1.05 | Parabacteroides merdae 0.987

CS(=O)(=O)c1cc(C(F)(F)F)ccc1C(=O)c1cnoc1C1CC1
inactive: Akkermansia muciniphila 1 | Bacteroides caccae 1.08 | Bacteroides clarus 1.01 | Bacteroides dorei 1.02 | Bacteroides stercoris 0.921 | [1] 1.02 | Bacteroides uniformis 0.994 | [2] 0.982 | Clostridium difficile 1.05 | Collinsella aerofaciens 1 | Coprococcus comes 1.02 | Escherichia coli ED1a 1.01 | Escherichia coli IAI1 1.01 | Eubacterium rectale 1.04 | [3] 0.93 | Lactobacillus gasseri 1.04 | Lactobacillus paracasei 0.826 | Odoribacter splanchnicus 1.1 | [4] 1.05 | Parabacteroides merdae 1.02

O=C1C=CC(=O)C=C1
inactive: Akkermansia muciniphila 0.97 | Bacteroides caccae 0.991 | Bacteroides clarus 0.992 | Bacteroides dorei 1.01 | Bacteroides stercoris 1.02 | [1] 1.01 | Bacteroides uniformis 1 | [2] 1.01 | Clostridium difficile 0.997 | Collinsella aerofaciens 0.992 | Coprococcus comes 1.02 | Escherichia coli ED1a 1.01 | Escherichia coli IAI1 1.01 | Eubacterium rectale 0.986 | [3] 0.983 | Lactobacillus gasseri 1.04 | Lactobacillus paracasei 1 | Odoribacter splanchnicus 0.975 | [4] 1.03 | Parabacteroides merdae 1.01

Cc1cc(Cl)ccc1N=CN(C)C.Cl
inactive: Akkermansia muciniphila 1.06 | Bacteroides caccae 0.997 | Bacteroides clarus 1.01 | Bacteroides dorei 1.03 | Bacteroides stercoris 0.972 | [1] 1.01 | Bacteroides uniformis 0.982 | [2] 1.03 | Clostridium difficile 1.04 | Collinsella aerofaciens 0.978 | Coprococcus comes 1.09 | Escherichia coli ED1a 1 | Escherichia coli IAI1 0.98 | Eubacterium rectale 1.01 | [3] 1.01 | Lactobacillus gasseri 1.01 | Lactobacillus paracasei 1.03 | Odoribacter splanchnicus 1 | [4] 1.02 | Parabacteroides merdae 1.01

N#CCNC(=O)c1cnccc1C(F)(F)F
inactive: Akkermansia muciniphila 0.888 | Bacteroides caccae 1.01 | Bacteroides clarus 0.959 | Bacteroides dorei 1 | Bacteroides stercoris 0.966 | [1] 0.988 | Bacteroides uniformis 0.99 | [2] 0.961 | Clostridium difficile 0.99 | Collinsella aerofaciens 1.01 | Coprococcus comes 0.993 | Escherichia coli ED1a 1.01 | Escherichia coli IAI1 0.961 | Eubacterium rectale 0.97 | [3] 0.991 | Lactobacillus gasseri 1.06 | Lactobacillus paracasei 0.974 | Odoribacter splanchnicus 1.02 | [4] 1.02 | Parabacteroides merdae 1.03

COP(=S)(OC)Oc1nc(Cl)c(Cl)cc1Cl
inactive: Akkermansia muciniphila 1.06 | Bacteroides caccae 1.01 | Bacteroides clarus 1 | Bacteroides dorei 0.998 | Bacteroides stercoris 0.947 | [1] 0.96 | Bacteroides uniformis 0.935 | [2] 1.01 | Clostridium difficile 0.975 | Collinsella aerofaciens 0.991 | Coprococcus comes 0.978 | Escherichia coli ED1a 0.986 | Escherichia coli IAI1 0.997 | Eubacterium rectale 0.913 | [3] 0.94 | Lactobacillus gasseri 1.07 | Lactobacillus paracasei 0.989 | Odoribacter splanchnicus 0.942 | [4] 0.937 | Parabacteroides merdae 0.951

C/C(=N/Nc1nc(C)cc(C)n1)c1ccccc1C
active: Eubacterium rectale 0.495
inactive: Akkermansia muciniphila 1.24 | Bacteroides caccae 1.01 | Bacteroides clarus 1.06 | Bacteroides dorei 1 | Bacteroides stercoris 1.1 | [1] 0.963 | Bacteroides uniformis 1.03 | [2] 1.01 | Clostridium difficile 0.99 | Collinsella aerofaciens 0.979 | Coprococcus comes 0.957 | Escherichia coli ED1a 1.02 | Escherichia coli IAI1 1.04 | [3] 1.16 | Lactobacillus gasseri 0.994 | Lactobacillus paracasei 1.1 | Odoribacter splanchnicus 0.666 | [4] 1.07 | Parabacteroides merdae 1.07

C[C@H]1[C@H](c2ccc(Cl)cc2)SC(=O)N1C(=O)NC1CCCCC1
inactive: Akkermansia muciniphila 0.988 | Bacteroides caccae 0.91 | Bacteroides clarus 0.965 | Bacteroides dorei 0.945 | Bacteroides stercoris 1.13 | [1] 0.952 | Bacteroides uniformis 0.943 | [2] 0.923 | Clostridium difficile 0.987 | Collinsella aerofaciens 0.928 | Coprococcus comes 1.03 | Escherichia coli ED1a 1 | Escherichia coli IAI1 0.996 | Eubacterium rectale 1.05 | [3] 1.07 | Lactobacillus gasseri 0.791 | Lactobacillus paracasei 1.03 | Odoribacter splanchnicus 0.832 | [4] 0.725 | Parabacteroides merdae 0.947

CC1(C)C(/C=C(\Cl)C(F)(F)F)C1C(=O)OC(C#N)c1cccc(Oc2ccccc2)c1 (stereo not given)
inactive: Akkermansia muciniphila 0.989 | Bacteroides caccae 0.951 | Bacteroides clarus 1.02 | Bacteroides dorei 1.01 | Bacteroides stercoris 1.19 | [1] 0.995 | Bacteroides uniformis 0.993 | [2] 1.12 | Clostridium difficile 1.04 | Collinsella aerofaciens 0.969 | Coprococcus comes 1.01 | Escherichia coli ED1a 1.05 | Escherichia coli IAI1 1.02 | Eubacterium rectale 1.03 | [3] 1.12 | Lactobacillus gasseri 0.895 | Lactobacillus paracasei 1.08 | Odoribacter splanchnicus 0.878 | [4] 1.03 | Parabacteroides merdae 1.03

O=C1OCC2C1C1(Cl)C(Cl)=C(Cl)C2(Cl)C1(Cl)Cl (stereo not given)
inactive: Akkermansia muciniphila 1.09 | Bacteroides caccae 0.965 | Bacteroides clarus 0.991 | Bacteroides dorei 0.987 | Bacteroides stercoris 0.871 | [1] 1.04 | Bacteroides uniformis 1.01 | [2] 1.06 | Clostridium difficile 0.987 | Collinsella aerofaciens 0.926 | Coprococcus comes 1.01 | Escherichia coli ED1a 0.979 | Escherichia coli IAI1 1.01 | Eubacterium rectale 1.07 | [3] 0.925 | Lactobacillus gasseri 0.927 | Lactobacillus paracasei 0.991 | Odoribacter splanchnicus 1.09 | [4] 1.07 | Parabacteroides merdae 0.987

CCc1cccc(CC)c1N(COC)C(=O)CCl
inactive: Akkermansia muciniphila 0.942 | Bacteroides caccae 1 | Bacteroides clarus 0.991 | Bacteroides dorei 0.949 | Bacteroides stercoris 1.08 | [1] 0.957 | Bacteroides uniformis 0.985 | [2] 1 | Clostridium difficile 0.974 | Collinsella aerofaciens 0.989 | Coprococcus comes 0.976 | Escherichia coli ED1a 0.96 | Escherichia coli IAI1 0.975 | Eubacterium rectale 0.993 | [3] 1.05 | Lactobacillus gasseri 0.948 | Lactobacillus paracasei 1.01 | Odoribacter splanchnicus 1.04 | [4] 0.993 | Parabacteroides merdae 0.978
